From the supplement of paper PMC6555819

Key:
Assay in all cases: PBM binding z-score (relative to random genomic background probes); higher = stronger binding; sequences stand for … in GC…GCGATTGACAGCGTAGAATGAAGG
[1] = system: FXR:RXRa (NR concentration 270 nM, RXRa partner concentration 90 nM)
In short: (§1)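 Scanned fluorescence from custom Agilent 4×180K protein-binding microarrays was regression-normalized. Binding z-scores use random background probes as reference. Ligand-free nuclear receptor dimers were incubated on the arrays for 1 h and detected with antibodies against each partner (one per run).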

[2] = system: LXRa:RXRa (NR concentration 270 nM, RXRa partner concentration 90 nM)
In short: as §1

[3] = system: LXRa homodimer (NR concentration 270 nM)
In short: as §1

[4] = system: LXRb:RXRa (NR concentration 270 nM, RXRa partner concentration 90 nM)
In short: as §1

[5] = system: LXRb homodimer (NR concentration 270 nM)
In short: as §1

[6] = system: PPARa:RXRa (NR concentration 270 nM, RXRa partner concentration 90 nM)
In short: as §1

[7] = system: PPARg:RXRa (NR concentration 180 nM, RXRa partner concentration 90 nM)
In short: as §1

[8] = system: PPARg:RXRa 270nM:90nM, anti-RXR (NR concentration 270 nM, RXRa partner concentration 90 nM)
In short: as §1

[9] = system: PPARg:RXRa 30nM:10nM, anti-RXR (NR concentration 30 nM, RXRa partner concentration 10 nM)
In short: as §1

[10] = system: PPARg:RXRa 90nM:30nM, anti-RXR (NR concentration 90 nM, RXRa partner concentration 30 nM)
In short: as §1

[11] = system: PPARg:RXRa DBDmut IVT, anti-RXR (DBD mutation: RXRa K156A/R161A, NR concentration 270 nM, RXRa partner concentration 90 nM)
In short: as §1

[12] = system: PPARg:RXRa IVT, anti-PPARg (NR concentration 270 nM, RXRa partner concentration 90 nM)
In short: as §1

[13] = system: PPARg DBDmut:RXRa IVT, anti-PPARg (DBD mutation: PPARg1 K132A/R137A, NR concentration 270 nM, RXRa partner concentration 90 nM)
In short: as §1

[14] = system: PPARg DBDmut IVT, anti-PPARg (DBD mutation: PPARg1 K132A/R137A, NR concentration 270 nM)
In short: as §1

[15] = system: PPARg homodimer (NR concentration 180 nM)
In short: as §1

[16] = system: PXR:RXRa (NR concentration 270 nM, RXRa partner concentration 90 nM)
In short: as §1

[17] = system: PXR homodimer (NR concentration 270 nM)
In short: as §1

[18] = system: RARa:RXR (NR concentration 270 nM, RXRa partner concentration 90 nM)
In short: as §1

[19] = system: RARa homodimer (NR concentration 270 nM)
In short: as §1

[20] = system: RARb:RXRa (NR concentration 270 nM, RXRa partner concentration 90 nM)
In short: as §1

Sequence	PBM binding z-score [1]	PBM binding z-score [2]	PBM binding z-score [3]	PBM binding z-score [4]	PBM binding z-score [5]	PBM binding z-score [6]	PBM binding z-score [7]	PBM binding z-score [8]	PBM binding z-score [9]	PBM binding z-score [10]	PBM binding z-score [11]	PBM binding z-score [12]	PBM binding z-score [13]	PBM binding z-score [14]	PBM binding z-score [15]	PBM binding z-score [16]	PBM binding z-score [17]	PBM binding z-score [18]	PBM binding z-score [19]	PBM binding z-score [20]
ACAGACAGGTGATGAAGGTAACTCAAGCTATCAT	-0.102	-0.296	-0.525	-0.0355	-0.354	0.0252	0.537	-0.224	0.113	-0.261	0.0752	0.481	-0.066	0.468	0.000193	-0.188	0.00644	-0.191	0.18	0.252
CGAACTAGGTCAAGGACATTGAATCTCCGCACGC	3.45	2.4	0.44	1.68	0.0209	4.43	7.54	6.28	4.19	6	8.24	7.84	1.49	0.731	1.29	1.56	0.252	2.12	0.87	3.98
CAAACTAGGTCAAAGGTAAAAGTCGAGCCAACCA	5.4	4.12	0.676	3.51	0.646	6.67	13	10.3	12.5	12.1	8.99	9.08	2.75	1.05	2.75	3.48	-0.123	5.33	0.696	4.21
CCTACTGGGCCATCAGGTCTTTGATATCAACGTT	-0.207	-0.321	-0.21	-0.159	-0.568	0.508	0.773	1.66	0.0943	1.01	4.27	4.11	-0.465	-0.285	0.396	-0.399	-0.181	-0.151	-0.266	0.423
CCTTACGGGTCACTGCAGGTTATAGCATCGGAGT	5.36	7.22	1.13	5.01	0.0222	4.88	3.68	4.35	1.16	3.15	3.51	3.76	-0.541	-0.0144	1.95	4.74	0.0878	4.05	0.239	3.97
CCTATTAGTTGACCATAAGGGCAAGCGAAGCTCG	0.766	0.114	0.254	0.218	0.573	0.369	0.36	0.458	-0.0041	0.237	0.132	0.158	-0.0196	0.32	1.47	0.536	0.56	0.913	1.9	1.65
ATCGAAAGGTCGAAGGTGAGAATACCCACCCGAA	4.1	3.81	0.0457	2.94	0.451	4.73	4.6	4.93	2.85	4.31	0.14	2.32	0.346	0.631	1.03	3.1	0.0633	4.65	0.941	3.83
TCTTGTTGATCAAGCAGGTTAAGAAAGCCTGAGT	0.36	0.33	-0.00348	0.357	-0.269	0.497	-0.685	1.11	2.49	1.96	1.34	0.182	-0.406	0.392	0.2	0.29	0.159	0.176	-0.0111	0.317
ACTTACTGGTCAACGAGGTTATAGCACGCGTATA	1.24	1.44	0.897	1.62	0.859	1.88	1.04	1.16	1.29	1.29	1.29	1.65	1.75	1.91	1.38	1.89	0.901	2.03	1.23	2.09
CCTATTAGTTGACCATAAGTGCAACCGAAGCTCG	0.669	0.833	1.25	0.757	1.09	0.517	0.672	0.74	0.581	0.574	0.899	0.364	1.12	0.839	1.89	1.11	1.66	0.812	2.6	0.81
CCTTACGGGTCACTGACAGGTTAAAGCATTTGGA	5.65	4.59	0.409	3.69	-0.38	5.05	4.6	4.5	1.97	3.25	3.63	4.02	0.71	0.495	4.09	3.98	0.033	5.21	0.619	3.94
AACGAAAGGTCGTGAGGTGAGTATACAGAAAGGC	5.67	4.36	0.174	3.32	-0.0859	5.07	4.41	4.6	1.54	3.21	0.775	2.28	0.36	0.0984	1.96	3.37	0.132	4.22	0.704	4.04
CGTCCAAGGTCAAAGGTCAGTGAGGAGATGACGG	8.06	7.01	4.05	6.21	1.86	7.08	10.8	8.98	8.09	9.57	4.27	5.57	0.435	-0.522	6.24	7.08	2.54	8.87	5.49	5.85
GCAGACAGGTGAAACGCAGGTAACTAAGGGTGGC	-0.237	0.0308	-0.755	-0.289	-0.873	0.88	0.651	-0.421	-0.539	-0.453	0.562	0.741	-0.406	-0.735	-0.84	-0.388	-0.493	0.156	-0.657	0.531
